Shown are actives, neighbours in structure and some others; about 2.5% of the full set was active somewhere.
APEX1 inh: qHTS Assay for Inhibitors of the Human Apurinic/apyrimidinic Endonuclease 1 (APE1). recombinant APE1, TAMRA/BHQ-2 abasic DNA cleavage fluorescence. DNA repair nuclease/redox regulator APEX1 (Homo sapiens), P27695. hit rate 0.35% among 350,000. Potency, µM (top dose mostly 65.8 µM), hits mostly inhibitors; further: nearly all actives have a fitted effect of over 55% in size
Target sequence (P27695 whole entry, looked up): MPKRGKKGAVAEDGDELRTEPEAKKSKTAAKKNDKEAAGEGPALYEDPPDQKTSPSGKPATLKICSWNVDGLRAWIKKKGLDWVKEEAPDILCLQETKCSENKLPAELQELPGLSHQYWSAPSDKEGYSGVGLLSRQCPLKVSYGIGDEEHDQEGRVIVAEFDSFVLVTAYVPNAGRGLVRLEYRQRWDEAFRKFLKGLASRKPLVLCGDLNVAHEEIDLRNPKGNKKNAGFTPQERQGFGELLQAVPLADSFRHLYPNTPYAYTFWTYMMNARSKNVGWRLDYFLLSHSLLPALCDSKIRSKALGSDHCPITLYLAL
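Measures dequenching upon AP-site incision of a 5'-TAMRA/3'-BHQ-2 THF-containing duplex, 50 nM; human APE1 0.75 nM after 15 min room-temperature exposure to compound; kinetic three-point read at one-minute spacing.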
L3MBTL1 inh: qHTS Assay for the Inhibitors of L3MBTL1; Lethal(3)malignant brain tumor-like protein 1 (Homo sapiens), Q9Y468; Potency, µM (titrated, usually from 57.1 µM), usual class: inhibitors; hit rate 0.66% among 230,000; AlphaScreen L3MBTL1–H3K9me1 peptide binding; further: nearly all actives have a fitted effect of over 60% in size
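L3MBTL1 50 nM + b-AHA-H3(1-15)K9me1 75 nM, 30 min RT; compound added, 30 min RT; streptavidin donor/Ni-chelate acceptor beads 10 ug/mL each final, 30 min RT dark; AlphaScreen read.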
Pol iota inh: qHTS for Inhibitors of Polymerase Iota; AID 588590, 2011; Potency, µM (titrated, usually from 115 µM), most hits filed as inhibitors; Pol iota fluorescent replication assay, 10 min; hit rate 1% among 390,000
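Fluorescent replication assay read twice, at 0 min and 10 min after adding 50 nM (final) substrate. Enzyme (10 nM) and compounds were first incubated 15 min at room temperature; enzyme-free buffer wells were negative controls.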
POLH inh: qHTS for Inhibitors of Polymerase Eta; recombinant Pol eta, fluorescent DNA replication assay; hit rate 1.2% among 390,000; Potency, µM (titrated, usually from 114 µM), actives largely listed as inhibitors; DNA polymerase eta (Homo sapiens), Q9Y253
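Pol eta at 10 nM preincubated with compounds 15 min at room temperature; reaction started with fluorescent substrate (50 nM final) and read kinetically at 0 and 10 min.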
POLB inh: qHTS Assay for Inhibitors of DNA Polymerase Beta; P06746; Pol beta primer extension/strand displacement, fluorescence kinetic; Potency, µM (highest dose often 114 µM), actives largely listed as inhibitors; hit rate 1.3% among 340,000; AID 485314, 2010
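Values derive from four-parameter Hill fits of normalized kinetic data: reads at 0 and 10 min following addition of 50 nM substrate to 10 nM Pol beta preincubated 15 min with compound.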
POLK inh: qHTS for Inhibitors of Polymerase Kappa; Potency, µM (top dose mostly 107 µM), usual class: inhibitors; DNA polymerase kappa (Homo sapiens), Q9UBT6; purified Pol kappa, fluorescent DNA synthesis assay, 10 min; AID 588579, 2011; hit rate 0.53% among 400,000
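10 nM Pol kappa was preincubated with compounds for 15 min at room temperature. Reaction started with 50 nM (final) substrate. Fluorescence read kinetically at 0 and 10 min.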
Hits are given with their value; - = inactive; ? = inconclusive; . = no result given. The call rests on the fitted dose curve; in most records, active means well fitted curve in the direction sought with a large enough effect; inconclusive means small, poorly fitted or top-dose-only effect, or another doubt; inactive means no such curve, though single readings can be large; an effect the other way counts as inactive or inconclusive.

SMILES	APEX1 inh	L3MBTL1 inh	Pol iota inh	POLH inh	POLB inh	POLK inh
O=c1c2ccccc2ncn1Cc1ccc(Cl)c(Cl)c1	-	-	-	-	-	-
Cn1c(N)c(C(=O)COC(=O)c2ccc(Br)o2)c(=O)n(C)c1=O	?	-	-	-	-	-
CCCC[n+]1c(/C=C/c2ccc(N(C)C)cc2)sc2ccccc21	.	.	50.1µM	.	.	?
O=C(O)CC1(CC(=O)Nc2ccccc2N2CCOCC2)CCCC1	-	-	-	-	10µM	-
CC(=O)COc1ccc2c(c1C)O/C(=C\c1ccco1)C2=O	-	.	?	22µM	45µM	?
COc1ccc(S(=O)(=O)/N=C2\C=C(Nc3ccc(O)cc3)C(=O)c3ccccc32)cc1	-	.	?	?	-	-
O=C(c1ccc(COc2ccccc2[N+](=O)[O-])o1)N1CCCCC1	-	-	-	-	-	-
CC(=O)NCCNC(=O)c1ccc(Cn2c(=O)[nH]c3ccsc3c2=O)cc1	-	.	-	-	-	-
COc1ccccc1-c1cc(-n2ccnc2)ncn1	-	.	.	.	.	-
CSc1nsc2nc(=O)c(/C=C3\C=Nc4ccccc43)c(N)n12	-	-	-	?	-	-
Cc1csc(NC(=O)CSCC(=O)O)c1-c1nc2ccccc2s1	-	-	?	89µM	-	-
Cc1csc(=O)n1CCC(=O)OCC(=O)Nc1cc(Cl)ccc1[N+](=O)[O-]	-	-	?	-	.	-
O=C(O)c1cc(N/N=C/c2ccc(-c3ccccc3)cc2)ccc1Cl	-	.	-	?	89.1µM	-
COc1cc(-c2nnc(SCCOc3cc(C)cc(C)c3)o2)cc(OC)c1OC	.	.	-	-	50.1µM	-
CC1CC(C)CN(C(=O)COC(=O)c2ccc([N+](=O)[O-])o2)C1 (configuration not stated)	-	-	?	89.1µM	.	-
CCCCCCCCCCCCCCCCCCN(CCCCCCCCCCCCCCCCCC)c1ccc(/C=C/c2ccnc3ccccc23)cc1	.	.	-	.	.	-
[O-]c1c[n+](-c2ccc(-[n+]3cc([O-])on3)cc2)no1	-	?	?	45µM	7.1µM	-
COc1cc(OC)cc(C(=O)Nc2ccc(NC(=O)c3ccco3)c(Cl)c2)c1	-	.	25µM	?	?	-
COc1ccc(C2CC(=O)N3CN(C4CCCCC4)CSC3=C2C#N)c(OC)c1 (configuration not stated)	.	.	7.9µM	-	-	-
O=C1NC(=O)C(=Cc2ccccc2[N+](=O)[O-])S1	.	.	?	89µM	.	-
COc1ccc(N2Cc3cccc(C(=O)Nc4ccc(C)c(C)c4)c3C2=O)cc1	.	.	?	-	11.2µM	-
CN1CCCN(S(=O)(=O)c2cccc(C(F)(F)F)c2)c2nc3ccccc3nc21	-	-	-	-	.	-
Cc1nc(CC(=O)NNS(=O)(=O)c2ccc3ccccc3c2)cs1	-	-	-	-	-	-
CC(=O)Nc1ccc(NC(=O)CCc2nc3sc4c(c3c(=O)[nH]2)CCCC4)cc1	-	-	40µM	?	.	-
CC(=O)Nc1ccc(NC(=O)COC(=O)c2ccccc2OCc2cccc(Br)c2)cc1	.	.	-	.	.	-
COc1ccc(C(=O)c2ccccc2)c(O)c1O	-	.	.	.	.	10µM
COc1ccc(OC)c(NC(=O)Cn2ncc3c2-c2ccccc2OC3)c1	.	.	-	-	-	-
CCNC(=O)c1c(NC(=O)c2nc(SC)ncc2Cl)sc2c1CCCC2	.	.	-	.	.	-
